PLK1 PBD block – qHTS for Inhibitors of PLK1-PDB (polo-like kinase 1 - polo-box domain): Primary Screen | Serine/threonine-protein kinase PLK1 (Homo sapiens), P53350 | Plk1 PBD binding of FITC phosphopeptide, fluorescence polarization | Potency, µM, hits mostly inhibitors | 360,000 tested, 2.8% active | AID 720504, 2013; further: series mostly up to about 57 µM; nearly all actives have a fitted effect of over 65% in size
Target sequence (P53350 whole entry, looked up, the tested form may be a part): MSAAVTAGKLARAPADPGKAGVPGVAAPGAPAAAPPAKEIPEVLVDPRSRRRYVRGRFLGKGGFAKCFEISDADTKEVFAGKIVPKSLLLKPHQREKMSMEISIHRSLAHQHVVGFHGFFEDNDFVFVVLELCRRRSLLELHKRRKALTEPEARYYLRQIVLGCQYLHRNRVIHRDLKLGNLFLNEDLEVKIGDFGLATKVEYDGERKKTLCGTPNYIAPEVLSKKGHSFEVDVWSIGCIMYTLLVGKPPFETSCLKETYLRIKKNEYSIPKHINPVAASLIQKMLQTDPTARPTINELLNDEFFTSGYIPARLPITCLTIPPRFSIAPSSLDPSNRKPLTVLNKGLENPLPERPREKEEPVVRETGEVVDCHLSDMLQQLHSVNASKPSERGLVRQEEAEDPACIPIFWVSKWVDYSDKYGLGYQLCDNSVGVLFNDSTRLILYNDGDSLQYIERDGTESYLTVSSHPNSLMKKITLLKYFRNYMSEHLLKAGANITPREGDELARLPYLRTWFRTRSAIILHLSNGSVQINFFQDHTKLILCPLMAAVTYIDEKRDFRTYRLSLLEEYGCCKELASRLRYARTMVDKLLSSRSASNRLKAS
JMJD2A Tudor – qHTS Assay for Inhibitors of JMJD2A-Tudor Domain; Lysine-specific demethylase 4A (Homo sapiens), O75164; AlphaScreen JMJD2A-Tudor / H3K4me3 peptide binding; Potency, µM (doses to about 114 µM), usual class: inhibitors; 390,000 tested, 4.4% active; AID 504339, 2011; further: nearly all actives have a fitted effect of over 50% in size
12-LOX inh – Primary qHTS assay for inhibitors of human arachidonate 12S-lipoxygenase (ALOX12): Round 2 | Potency, µM (top dose mostly 108 µM), usual class: inhibitors | 580,000 tested, 1.1% active | Polyunsaturated fatty acid lipoxygenase ALOX12 (Homo sapiens), P18054 | purified 12hLO, xylenol orange hydroperoxide absorbance
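Purified human 12hLO at 150 nM in 25 mM Hepes, 0.01% Triton X-100, pH 7.0, preincubated 15 min at room temperature with compound. Reaction started with 40 uM arachidonic acid, 30 min at room temperature. Hydroperoxide measured by Fe-xylenol orange, 573/405 nm absorbance ratio.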
BAZ2B block – qHTS Assay for Inhibitors of BAZ2B; AlphaScreen BAZ2B-H3K14Ac peptide displacement; Bromodomain adjacent to zinc finger domain protein 2B (Homo sapiens), Q9UIF8; 360,000 tested, 4.4% active; AID 504333, 2011; Potency, µM (highest dose often 114 µM), hits mostly inhibitors; further: nearly all actives have a fitted effect of over 60% in size
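Compounds, titrated to a top concentration of 110 uM, were incubated 30 min at room temperature with preformed BAZ2B/acetyl-K14 H3 peptide complex (50 nM each). Proximity signal was measured by AlphaScreen after 20 min with beads.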
HP1b chromo inh – HTS for Inhibitors of HP1-beta Chromodomain Interactions with Methylated Histone Tails | 390,000 tested, 0.56% active | Potency, µM (series often up to 114 µM), actives largely listed as inhibitors | AlphaScreen HP1-beta / biotin-H3K9me3 peptide binding | Chromobox protein homolog 1 (Homo sapiens), P83916; further: nearly all actives have a fitted effect of over 70% in size
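HP1-beta protein (50 nM final) preincubated 30 min at room temperature with biotinylated H3(1-18)K9me3 peptide (50 nM) in PBS pH 7.4, 0.01% Tween-20, then compound added for 30 min. AlphaScreen streptavidin donor/nickel chelate acceptor beads (10 ug/mL final), 30 min dark, luminescence read.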
G9a inh – qHTS Assay for Inhibitors of Histone Lysine Methyltransferase G9a | G9a H3K9 monomethylation, AlphaScreen, 2 h | Potency, µM (series often up to 102 µM), hits mostly inhibitors | 350,000 tested, 8.8% active | AID 504332, 2011; further: nearly all actives have a fitted effect of over 75% in size
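AlphaScreen read-out: biotin-H3K9 peptide (500 nM) methylation by 20 nM enzyme with 20 uM SAM, 2 h at room temperature after 15 min compound preincubation; anti-monomethyl H3K9 antibody plus donor/acceptor beads, 10 min dark.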
Hits are given with their value; [ ] = another dose, or the depositor's remark. Most compounds without a hit are left out; they make up all but 9% or so of the library. The call rests on the fitted dose curve; in most records, active means well fitted curve in the direction sought with a large enough effect; inconclusive means small, poorly fitted or top-dose-only effect, or another doubt; inactive means no such curve, though single readings can be large; an effect the other way counts as inactive or inconclusive.

Results for O=C(NCc1ccc(F)cc1)c1cc2ccccc2o1 ?
PLK1 PBD block: inactive; JMJD2A Tudor: inactive; 12-LOX inh: inactive; BAZ2B block: inactive; HP1b chromo inh: inactive; G9a inh: 79.4µM

What do the screens show for `Cc1[nH]n(-c2ccccc2)c(=O)c1-c1ccc(Cl)cc1`?
PLK1 PBD block: 27µM; JMJD2A Tudor: 79µM; 12-LOX inh: inactive; BAZ2B block: inactive; HP1b chromo inh: inactive; G9a inh: 14µM

How did Cc1oc(-c2ccccc2F)nc1CS(=O)(=O)CC(=O)NC(C)CCc1ccccc1 (configuration not stated) do in these assays?
PLK1 PBD block: inactive; JMJD2A Tudor: inactive; 12-LOX inh: inactive; BAZ2B block: inactive; HP1b chromo inh: inactive; G9a inh: inconclusive

What do the screens show for `Cc1ccc(NS(=O)(=O)c2ccc3[nH]c4c(c3c2)CCCCCC4)cc1`?
JMJD2A Tudor: inconclusive; 12-LOX inh: inconclusive; BAZ2B block: 39.8µM; HP1b chromo inh: inactive; G9a inh: inconclusive

Results for O=C(O)C1CCC(CNCc2ccncc2)CC1 (configuration not stated) ?
PLK1 PBD block: inactive; JMJD2A Tudor: inactive; 12-LOX inh: inactive; BAZ2B block: inactive; HP1b chromo inh: inactive; G9a inh: inactive[0.501 µM]

Results for COc1cc(/C=C2/C(=N)N3C(=NC2=O)SN=C3S(=O)(=O)C(C)C)ccc1OS(=O)(=O)c1ccccc1 ?
BAZ2B block: inconclusive; G9a inh: inactive

How did O=C(COC(=O)c1cc(S(=O)(=O)N2CCc3ccccc3C2)ccc1Cl)NCc1ccco1 do in these assays?
PLK1 PBD block: inconclusive; JMJD2A Tudor: 79.4µM; 12-LOX inh: inactive; BAZ2B block: inconclusive; HP1b chromo inh: inconclusive; G9a inh: 39.8µM

How did Cc1nc2cc(NS(=O)(=O)c3cccc4cccnc34)ccc2s1 do in these assays?
PLK1 PBD block: inactive; JMJD2A Tudor: inactive; 12-LOX inh: inactive; BAZ2B block: inactive; HP1b chromo inh: inactive

How did Cc1cc(=O)n2c3c(sc2n1)C(=O)N(Cc1ccccc1)C3=O do in these assays?
BAZ2B block: inactive; G9a inh: 6.31µM

Results for CCN(CC)CCNC(=O)c1ccc2c(c1)NC(=O)c1ccccc1S2 ?
PLK1 PBD block: inactive; JMJD2A Tudor: inactive; 12-LOX inh: inactive; BAZ2B block: inactive; HP1b chromo inh: inactive; G9a inh: 45µM

How did COc1ccc(C(N)CCc2ccc(C)o2)cc1 (configuration not stated) do in these assays?
PLK1 PBD block: inactive; JMJD2A Tudor: inconclusive; 12-LOX inh: inactive; BAZ2B block: inconclusive; HP1b chromo inh: inactive; G9a inh: 79µM

How did COc1ccc2[nH]c(C(=O)NCCN3CCCCC3)cc2c1 do in these assays?
PLK1 PBD block: inactive; JMJD2A Tudor: inactive; BAZ2B block: inactive; HP1b chromo inh: inactive; G9a inh: 56.2µM

Results for CCCCNC(=O)c1cc2cc(OC)ccc2[nH]1 ?
PLK1 PBD block: inactive; JMJD2A Tudor: inactive; 12-LOX inh: inactive; BAZ2B block: inactive; HP1b chromo inh: inactive; G9a inh: inactive

What do the screens show for `O=C(O)CC12CC3CC(C1)CC(n1ncc(NCc4ccccc4Cl)c(Cl)c1=O)(C3)C2`?
PLK1 PBD block: inactive; JMJD2A Tudor: inactive; 12-LOX inh: inactive; BAZ2B block: inactive; HP1b chromo inh: inactive; G9a inh: inconclusive

Results for CCOC(=O)N1CCc2c(sc(NC(C)=O)c2C(N)=O)C1 ?
PLK1 PBD block: inactive; JMJD2A Tudor: inactive; 12-LOX inh: inactive; HP1b chromo inh: inactive

Results for COc1ccc(C(=O)NC(=S)NNC(=O)c2ccc(NC(=O)C(C)C)cc2)cc1 ?
PLK1 PBD block: inconclusive; JMJD2A Tudor: inconclusive; 12-LOX inh: 45µM; BAZ2B block: inactive; HP1b chromo inh: inactive; G9a inh: 4.5µM

What do the screens show for `Clc1cccc(CN2CCSCC2)c1Cl`?
PLK1 PBD block: inactive; JMJD2A Tudor: 3.5µM; 12-LOX inh: inconclusive; BAZ2B block: inconclusive; HP1b chromo inh: inconclusive; G9a inh: 3.5µM

What do the screens show for `NS(=O)(=O)c1ccc(NC(=O)c2cccc(N3C(=O)c4ccccc4C3=O)c2)cc1`?
PLK1 PBD block: inconclusive; JMJD2A Tudor: inconclusive; 12-LOX inh: inactive; BAZ2B block: inconclusive; HP1b chromo inh: inactive; G9a inh: 10µM

Results for C[C@@H]1CC2C3CCC4=CC(=O)C=CC4(C)[C@@]3(F)[C@@H](O)CC2(C)[C@@]1(O)C(=O)CO (some centres not stated) ?
G9a inh: 2.51µM

Results for Cc1cc([N+](=O)[O-])nn1CCCC(=O)Nc1cc(Oc2ccccc2)cc([N+](=O)[O-])c1 ?
PLK1 PBD block: inactive; JMJD2A Tudor: inconclusive; 12-LOX inh: inactive; BAZ2B block: inconclusive; HP1b chromo inh: inactive; G9a inh: 40µM

How did CC(=O)N1CCN(c2ccc(N)cc2)CC1 do in these assays?
JMJD2A Tudor: inactive; 12-LOX inh: inactive; BAZ2B block: inconclusive; HP1b chromo inh: inactive; G9a inh: inactive[2.33 µM]

How did NS(=O)(=O)c1cccc(NC(=S)NCc2ccc3c(c2)OCO3)c1 do in these assays?
PLK1 PBD block: inconclusive; JMJD2A Tudor: inactive; 12-LOX inh: inactive; BAZ2B block: inactive; HP1b chromo inh: inactive; G9a inh: 50µM

Results for C=CCOc1c(Br)cc(/C=C2\SC(=Nc3ccccc3)NC2=O)cc1OC ?
PLK1 PBD block: inactive; JMJD2A Tudor: inactive; 12-LOX inh: inactive; BAZ2B block: inactive; HP1b chromo inh: inactive; G9a inh: inactive

What do the screens show for `Cc1ccccc1NC(=O)C1CCCC1`?
12-LOX inh: inactive

What do the screens show for `CCCOc1ccc(N2C(=O)CC(N(Cc3ccco3)C(=O)CC)C2=O)cc1` (configuration not stated)?
PLK1 PBD block: inactive; JMJD2A Tudor: inactive; 12-LOX inh: inactive; BAZ2B block: inactive; HP1b chromo inh: inactive

What do the screens show for `O=c1[nH]c2ccc(-c3csc(Nc4ccc(Cl)cc4)n3)cc2o1`?
12-LOX inh: inactive

What do the screens show for `O=C(NCc1ccc2c(c1)OCO2)c1cccc(S(=O)(=O)N2CCOCC2)c1`?
PLK1 PBD block: inactive; JMJD2A Tudor: inactive; 12-LOX inh: inactive; BAZ2B block: inactive; HP1b chromo inh: inactive; G9a inh: inactive[12.7 µM]

How did COc1ccc([N+](=O)[O-])cc1NC(=O)CCS(=O)(=O)c1ccc(Br)cc1 do in these assays?
PLK1 PBD block: inactive; JMJD2A Tudor: 40µM; 12-LOX inh: inactive; BAZ2B block: 50µM; HP1b chromo inh: inconclusive; G9a inh: 14µM

Compound activity (PubChem BioAssay)
